# Source: PubChem (National Center for Advancing Translational Sciences (NCATS))
# The list is not random: actives were taken first. Their share in the collection is about 10%.
# G9a block – G9a (human) methyltransferase inhibition; 350,000 tested, 8.8% active; Q96KQ7; AID 504332; Potency, µM (series often up to 102 µM), for inactives: top-dose activity, negative = inhibition, hits mostly inhibitors; G9a H3K9 monomethylation, AlphaScreen, 2 h; also: potency is read from the fitted curve at half-maximal effect; % is scaled to controls: 0 for no effect and ±100 for the full control effect; nearly all actives have a fitted effect of over 75% in size
#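 Signal arises when biotinylated H3K9 peptide, once monomethylated, bridges streptavidin donor and antibody-captured acceptor beads. Enzyme at 20 nM was preincubated 15 min with test compounds; peptide 500 nM and SAM 20 uM then reacted for 2 h.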
# BAZ2B block – blocks human BAZ2B; AlphaScreen BAZ2B-H3K14Ac peptide displacement; Potency, µM (doses to about 114 µM), without a hit: at the highest dose activity change, negative = inhibition, actives largely listed as inhibitors; 360,000 tested, 4.4% active; Q9UIF8; also: potency is read from the fitted curve at half-maximal effect; % is scaled to controls: 0 for no effect and ±100 for the full control effect; nearly all actives have a fitted effect of over 60% in size
#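 Complex of BAZ2B and biotin-H3K14Ac (50 nM apiece) forms over 30 min at RT, then faces library compounds up to 110 uM for another 30 min; AlphaScreen beads added, 20 min dark incubation, luminescence read.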
# HP1b chromo inh – blocks HP1-beta chromodomain binding to methylated histone tails | P83916 | AlphaScreen HP1-beta / biotin-H3K9me3 peptide binding | Potency, µM (highest dose often 114 µM), for inactives: at the top dose activity change, negative = inhibition, actives largely listed as inhibitors | 390,000 tested, 0.56% active | AID 540317; also: potency is read from the fitted curve at half-maximal effect; nearly all actives have a fitted effect of over 70% in size
#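 AlphaScreen: HP1-beta (50 nM) preformed 30 min with biotin-H3(1-18)K9me3 peptide (50 nM) in PBS pH 7.4, 0.01% Tween-20. Compound added for 30 min at RT, then streptavidin donor/nickel chelate acceptor beads (10 ug/mL) for 30 min.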
# JMJD2A Tudor – inhibitors of human JMJD2A Tudor domain. Potency, µM (titrated, usually from 114 µM), for the others: top-dose activity change, negative = inhibition, actives largely listed as inhibitors. AlphaScreen JMJD2A-Tudor / H3K4me3 peptide binding. 390,000 tested, 4.4% active. O75164. AID 504339; also: potency is read from the fitted curve at half-maximal effect; % is scaled to controls: 0 for no effect and ±100 for the full control effect; nearly all actives have a fitted effect of over 50% in size
# Six1-Eya2 blk – Six1/Eya2 interaction inhibition. AlphaScreen GST-Six1/His-Eya2 binding, biochemical; hits give low values. activity change, % (concentration not given with the values). 360,000 tested, 0.56% active. AID 651725; in the data active = activity change below about -65%; inconclusive = mostly about -30% to -63%; also: % is scaled to controls: 0 for no effect and ±100 for the full control effect
# Target sequence (O00167 whole entry, looked up): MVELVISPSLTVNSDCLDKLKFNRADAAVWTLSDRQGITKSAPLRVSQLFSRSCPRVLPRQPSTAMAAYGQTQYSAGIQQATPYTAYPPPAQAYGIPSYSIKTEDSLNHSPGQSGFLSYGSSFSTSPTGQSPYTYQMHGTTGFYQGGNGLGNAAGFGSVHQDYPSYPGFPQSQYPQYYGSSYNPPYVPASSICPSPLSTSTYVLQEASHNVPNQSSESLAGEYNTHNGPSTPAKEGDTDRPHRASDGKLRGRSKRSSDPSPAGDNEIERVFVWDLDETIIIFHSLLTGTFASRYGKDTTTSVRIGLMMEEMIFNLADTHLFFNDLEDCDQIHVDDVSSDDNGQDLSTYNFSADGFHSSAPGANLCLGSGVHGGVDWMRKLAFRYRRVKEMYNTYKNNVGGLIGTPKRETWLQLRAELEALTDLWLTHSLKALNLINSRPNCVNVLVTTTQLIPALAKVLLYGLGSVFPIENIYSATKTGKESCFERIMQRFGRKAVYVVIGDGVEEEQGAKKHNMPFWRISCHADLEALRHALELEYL
# Target sequence (Q15475 whole entry, looked up): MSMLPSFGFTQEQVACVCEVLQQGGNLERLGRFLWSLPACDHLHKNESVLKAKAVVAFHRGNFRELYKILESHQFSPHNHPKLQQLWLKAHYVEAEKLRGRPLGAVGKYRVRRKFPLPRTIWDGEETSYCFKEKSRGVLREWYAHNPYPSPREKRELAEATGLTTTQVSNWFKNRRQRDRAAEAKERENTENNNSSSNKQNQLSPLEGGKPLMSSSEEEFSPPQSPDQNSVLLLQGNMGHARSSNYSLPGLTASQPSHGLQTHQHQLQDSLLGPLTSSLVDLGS
#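 Six1/Eya2 binding was read as AlphaScreen signal after compounds were pinned into GST-Six1 plus His-tagged Eya2 (5X stock 250/500 nM) in pH 8.0 Tris/NaCl/TCEP buffer, beads added, then incubated 1 h, 37 C, dark.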
# CtBP-E1A blk – blocks the CtBP interaction with E1A. 340,000 tested, 0.49% active. AlphaScreen GST-E1A/His-CtBP binding, 1536-well; hits give low values. activity change, % (no concentration beside the values); in the data active = activity change below about -65%; inconclusive = mostly about -30% to -63%; also: % is scaled to controls: 0 for no effect and ±100 for the full control effect
#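 AlphaScreen with 125 nM GST-E1A and 125 nM His-CtBP (5X stocks) in Tris pH 8.0, 300 mM NaCl, BSA, Tween 20, TCEP. Compounds preincubated 2 h at 37 deg C, then glutathione donor/nickel acceptor beads added for 1 h at 37 deg C in dark.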
# An asterisk follows results filed as active; ? = inconclusive; / = no result shown; [ ] = remark or other dose. Unless noted, calls follow the shape of the dose curve; as a rule, active = well fitted inhibition curve with a large enough effect; inconclusive = small, poorly fitted or top-dose-only effect; inactive = no such curve, though single readings can be large or run the other way.
SMILES,G9a block,BAZ2B block,HP1b chromo inh,JMJD2A Tudor,Six1-Eya2 blk,CtBP-E1A blk
COc1cc(Cl)c(S(=O)(=O)NCCc2c(C)[nH]c3c(C)cccc23)cc1Cl,-27%[59 µM],32µM*,-21%,50µM*,/,/
COc1ccccc1-c1nnc(C2CCN(C(=O)c3ccc(C)cc3)CC2)o1,7%[59 µM],-9%,47%,-2%,/,/
CC(C)c1ccc(C(=O)NCCCN(C)C)cc1,?,8%,8%,-5%,11,-12
C/C(=N/NS(=O)(=O)c1ccc(Cl)cc1)c1cccc(O)c1,19%[59 µM],1%,17%,-6%,4,5
CC(C)Cc1nnc(NC(=O)c2cccc(S(=O)(=O)N3CCOCC3)c2)s1,-40%[59 µM],7%,25%,-16%,0,0
COc1cccc(OC)c1OC(=O)C1CC(=O)N(c2ccc3c(c2)OCCO3)C1 (stereo unspecified),/,/,-35%,56µM*,-11,3
Clc1cccc(OCCn2cncn2)c1Cl,?,56µM*,-35%,-3%[11.4 µM],-1,2
CCCCn1nc(C(=O)Oc2ccc3c(C)cc(=O)oc3c2)c2ccccc2c1=O,2.8µM*,-1%,45%,-13%,2,2
O=C1COc2ccc(C(=O)COC(=O)/C=C/c3ccc(Br)o3)cc2N1,28µM*,45µM*,-53%,?,-18,-10
CCc1nnc(NS(=O)(=O)c2ccc(NS(=O)(=O)c3ccc(NC(C)=O)cc3)cc2)s1,-4%,-2%,/,/,/,/
O=C1NCCCc2nonc21,13%,-5%,26%,-3%,7,6
NS(=O)(=O)c1cc(C(=O)OC2CCOC2=O)ccc1Cl (stereo unspecified),?,-10%,13%,1%,-18,-1
S=C(NCCc1ccccc1)NCc1cccc(Cl)c1,8.9µM*,?,37%,3%,6,4
COc1ccc(-n2sc3ccc(F)cc3c2=O)cc1,0%[0.501 µM],8.9µM*,-5%,11µM*,-16,-9
COc1ccc(C(Nc2ccccn2)c2c(NC(=O)c3ccco3)sc(C)c2C)cc1 (stereo unspecified),45µM*,?,6%,?,-8,/
COc1ccc(C(NCC(=O)Nc2c(C)cccc2C)c2ccccc2)cc1 (stereo unspecified),?,32µM*,28µM*,20µM*,-2,24
Cc1ccc2c(c1)c(N=NC(N)=S)c(O)n2Cc1ccccc1,43%[59 µM],1%,6%,-19%,3,9
Cc1ccc(NC(=O)C(Cc2ccccc2)NS(=O)(=O)c2ccc3c(c2)CCC(=O)N3)cc1 (stereo unspecified),-37%[59 µM],-3%,17%,-6%,/,/
COc1ccc(C2Nc3ccccc3C(=O)N2CCCN(C)C)cc1COc1ccc(NC(C)=O)cc1 (stereo unspecified),/,/,/,79µM*,/,/
O=S(=O)(N/N=C/c1ccc(N2CCOCC2)cc1)c1ccccc1,45µM*,5%,4%,-21%,1,0
CC(C)[C@H](NC(=O)c1ccccc1Cl)C(=O)Nc1nc(-c2ccccn2)cs1,-4%,32µM*,18%,45µM*,-80*,-83*
O=C(N/N=C\c1ccc(-c2ccccc2[N+](=O)[O-])o1)C1COc2ccccc2O1 (stereo unspecified),28µM*,?,-29%,?,?,?
COC(=O)C1(C(=O)OC)C/C=C\CN(S(=O)(=O)c2ccccc2[N+](=O)[O-])CC1,/,/,/,/,-11,2
COCCNC(=S)N(CCc1c(C)[nH]c2ccccc12)Cc1ccco1,50µM*,?,4%,-30%,-13,-6
Cn1ccc2cc(S(=O)(=O)N3CCN(C(=O)Nc4ccccc4F)CC3)ccc21,6%[59 µM],-7%,8%[57 µM],-5%,/,/
SMILES,G9a block,BAZ2B block,HP1b chromo inh,JMJD2A Tudor,Six1-Eya2 blk,CtBP-E1A blk
CCN(CCS(=O)(=O)c1ccc(Br)cc1)Cc1nc2ccccc2c(=O)[nH]1,/,/,40%,-9%,0,0
CCc1ccccc1N(C)C(=O)c1cc2c(=O)oc3ccccc3c2s1,-1%[59 µM],0%,39%,-2%,/,/
CCn1c(-c2cc(-c3ccc(C)cc3)nc3ccccc23)n[nH]c1=S,8.9µM*,?,-16%,-33%,-9,-1
COCCn1nnnc1C(c1ccc(Cl)cc1)N1CCSCC1 (stereo unspecified),50µM*,?,23%,-34%,3,3
O=C(N/N=C/C(Br)=C\c1ccccc1)c1ccco1,2%[59 µM],-16%,20%,-17%,-8,-82*
Cc1cccc(N2CCN(C(=O)C3CCCN(S(=O)(=O)c4c(C)noc4C)C3)CC2)c1C (stereo unspecified),/,/,21%,-23%,-6,-7
Cc1ccc(-c2[nH]c3c(c2-c2c(-n4cccc4)n(C)c(=O)[nH]c2=O)c(=O)[nH]c(=O)n3C)cc1,-6%[59 µM],-5%,37%,-18%,/,/
OC(c1ccccn1)C(O)c1ccccn1 (stereo unspecified),/,/,-11%,50µM*,3,-5
CC(=O)OC(C(=O)Nc1nccs1)c1ccccc1 (stereo unspecified),-8%,-1%,38%,-7%,1,5
Cn1cc(S(=O)(=O)N2CCCCCC2)cc1C(=O)Nc1ccccc1F,2%[59 µM],-11%,23%[57 µM],-13%,/,/
COc1ccc(C2=Nn3c(nnc3-c3ccccc3C)SC2)cc1,/,/,/,-17%,/,/
COC(=O)[C@@]12C[C@@H](CC(=O)NCCC(C)C)C(=O)N(CCc3ccc(OC)c(OC)c3)C1=CCC(C)(C)C2,/,/,/,/,0,-15
CCOc1ccc(NC(=O)c2ccc(NC(=O)N3CCSc4ncccc43)cc2)cc1,-3%[59 µM],-2%,28%,12%,/,/
CCC(C)NC(=O)Cn1c(=O)n(-c2cc(OC)cc(OC)c2)c(=O)c2ccccc21 (stereo unspecified),-1%[59 µM],4%,38%,-9%,/,/
CN(C)c1ccc(NC(=O)CSc2nc3ccccc3c(=O)n2C2CCCCC2)cc1,7.9µM*,10µM*,?,7.9µM*,?,?
CC1(C2CCCC2)NC(=O)NC1=O (stereo unspecified),/,/,31%,-11%,12,0
N#Cc1c(N)nc2c(c1N)CC(=O)N2c1ccc(Cl)cc1,-51%[59 µM],?,-10%,-34%,-14,-19
O=C(Nc1cccc(S(=O)(=O)N2CCOCC2)c1)c1ccccn1,25µM*,?,22%,-17%,1,3
Cc1c(P(=S)(c2ccccc2)c2ccccc2)c2ccccc2n1C(=O)NCc1ccccc1,/,/,/,-18%,/,/
O=[N+]([O-])c1ccc(Cl)c(-c2ccc(/C=N/n3cnnc3)o2)c1,71µM*,?,-9%,?,-8,-19
Cc1ccc(S(=O)(=O)N2CCOCC2)cc1C(=O)NCCCN1CCCC1=O,/,/,/,/,-14,2
O=[N+]([O-])c1cc(/C=N/N/C(=N/c2ccccn2)c2ccccn2)ccc1O,50µM*,32µM*,-7%,79µM*,-86*,?
Cc1ccc(N=C2NC(=O)/C(=C/C=C/c3ccco3)S2)cc1,11µM*,16µM*,?,35µM*,?,-5
